# Data as given in PubChem BioAssay.
# Test system: wheat germ agglutinin (Triticum aestivum), Alexa647-labelled
# Assay: Alexa647-WGA lectin binding to printed small molecules – biochemical, small-molecule microarray, 635/667 nm fluorescence, artefact control for SMM control-protein annotation, profiling panel (AID 1140);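 also: score merges 667 nm feature emission with signal to noise over triplicate slides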
# Conditions: WGA-A647 binding, 635 nm fluorescence, higher = more signal
row,Compound,composite z-score
1,O=C1[C@H]2[C@H]3[C@H](O)[C@H](O)CC(=NOC[C@@H](O)COCc4ccco4)[C@@H]3CC[C@H]2C(=O)N1C[C@@H]1CCCO1,-0.559
2,CC(C)=NOC[C@@H](C)[C@H](OCc1ccccc1)C(C)C,-0.351
3,C=CC[C@@H]1C=C[C@H](ON=C(C)CCN2CCc3nc(-c4ccccc4)c(-c4ccccc4)cc3C2)[C@@H](CO)O1,0.169
4,CC(=O)OC[C@H]1OC(ON=CC[C@@H]2C=C[C@H](OC(C)=O)[C@@H](COC(C)=O)O2)[C@H](OC(C)=O)[C@@H](OC(C)=O)[C@@H]1OC(C)=O (some centres undefined),-0.223
5,CON=CC[C@@H]1C=C[C@H](OC(C)=O)[C@@H](COC(C)=O)O1,0.0389
6,COC(=O)CC=C[C@@H](C)[C@@H](C=NO[C@@H]1O[C@H](COC(C)=O)[C@@H](OC(C)=O)[C@H](OC(C)=O)[C@H]1OC(C)=O)OC,-0.421
7,COC(=O)CC=C[C@@H](C)[C@@H](C=NO[C@H](C)c1cn([C@H](CO)Cc2ccccc2)nn1)NS(=O)(=O)c1ccc(C)cc1,0.645
8,CCOC(=O)[C@H](CC(C)C)NC(=O)CCC1CC(OC(=O)NCc2cccc3ccccc23)CC2(CCCC(COC(=O)NCC3CCCCC3)O2)O1 (some centres undefined),0.0121
9,COc1cccc([C@H]2Oc3ccc(OC)cc3C(=NO[C@H](C)c3cn([C@H](CO)Cc4ccccc4)nn3)[C@@H]2O)c1,-0.124
10,CCOC(=O)[C@H](Cc1ccccc1)NC(=O)CCC1CC(OC(=O)NCCc2ccc(F)cc2)CC2(CCCC(COC(=O)NCCCN3CCCC3=O)O2)O1 (some centres undefined),0.374
11,COC(=O)[C@H](C)NC(=O)CCC1CC(OC(=O)NCCc2ccc(F)cc2)CC2(CCCC(COC(=O)NCCC(C)C)O2)O1 (some centres undefined),0.323
12,O=C1C=C[C@@H](O)[C@@H]2[C@@H]3C(=O)N(c4ccc(F)cc4F)C(=O)[C@@H]3CC[C@@H]12,0.215
13,CCOC(=O)[C@H](CC(C)C)NC(=O)CCC1CC(OC(=O)NCc2cccc3ccccc23)CC2(CCCC(COC(=O)NCCCN3CCCC3=O)O2)O1 (some centres undefined),0.662
14,CCOC(=O)[C@H](CC(C)C)NC(=O)CCC1CC(OC(=O)NCc2cccc3ccccc23)CC2(CCCC(COC(=O)NCCc3ccc(Cl)cc3)O2)O1 (some centres undefined),0.844
15,CO[C@H]1COC(=O)CC=C[C@@H](C)[C@H](NS(=O)(=O)c2ccc(C)cc2)COC(=O)CCC[C@@H]1C,-0.0807
16,CC(=O)OC[C@H]1O[C@@H](ON=C(C)CCN2CCCc3nc(C)c(C)cc32)[C@H](OC(C)=O)[C@@H](OC(C)=O)[C@@H]1OC(C)=O,0.476
17,CCOC(=O)CCN1C(=O)[C@H]2[C@H]3[C@H](O)[C@H](O)CC(=NNC(=O)OCc4ccccc4)[C@@H]3CC[C@H]2C1=O,0.304
18,CC=CC1=C(CO)C(=O)[C@@H]2O[C@@H]2C1=O,-0.173
19,O=C1[C@H]2[C@H]3[C@H](O)[C@H](O)CC(=NOCc4ccccc4)[C@H]3CC[C@H]2C(=O)N1Cc1ccc2c(c1)OCO2,0.492
20,COC(=O)CC=C[C@@H](C)[C@@H](C=NOCC[C@@H]1C=C[C@H](OC(C)=O)[C@@H](COC(C)=O)O1)OC,-0.876
21,O=C(NN=C1C[C@@H](O)[C@@H](O)[C@@H]2[C@@H]3C(=O)N(Cc4ccccc4)C(=O)[C@@H]3CC[C@@H]12)OCc1ccccc1,-0.148
22,CO[C@H]1COC(=O)CCC[C@@H](C)[C@H](OC)COC(=O)[C@@H]2CCCN2C(=O)CC=C[C@@H]1C,-0.207
23,CCOC(=O)[C@H](CC(C)C)NC(=O)CCC1CC(OC(=O)NCc2ccc3c(c2)OCO3)CC2(CCCC(COC(=O)NCc3cccc(C(F)(F)F)c3)O2)O1 (some centres undefined),0.144
24,CC(C)CON=C1C[C@@H](O)[C@@H](O)[C@@H]2[C@@H]3C(=O)N(c4ccc(F)cc4F)C(=O)[C@@H]3CC[C@H]12,0.221
25,CO[C@@H]1COC(=O)CC=C[C@@H](C)[C@@H]2C=C[C@H](O)[C@@H](COC(=O)CC=C[C@H]1C)O2,-0.448
26,CC(CCN1CCc2nc(-c3ccccc3)c(-c3ccccc3)cc2C1)=NOC[C@@H](O)COCc1ccco1,0.679
27,C[C@H]1CC[C@H]2C(=O)O[C@H](COc3ccc(C(C)(C)C)cc3)CN2[C@@H]1c1ccc(Br)cc1,0.034
28,CCC1=NOC(CCC2CC(OC(=O)NCc3cccc4c3OCO4)CC3(CCCC(COC(=O)NCCc4ccccc4OC)O3)O2)C1 (centres undefined),0.703
29,C=CC[C@@H]1C=C[C@H](ON=C2[C@H]3CCn4c(=O)n(-c5ccccc5)c(=O)n4[C@H]3[C@H](O)[C@@H]3O[C@H]23)[C@@H](CO)O1,-0.0168
